Compound activity as filed in PubChem BioAssay.
A selection: hits, their analogues and other compounds. The true share with any hit is near 1.3%.
KCNH2 3.1 inh: inhibitors of human KCNH2 3.1 potassium channel isoform; AID 720553; 0.95% of 340,000 active; activity change, % (tested at about 1.8 µM); U2OS KCNH2 3.1, thallium flux FluxOr; stronger effect = lower value;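 active means maximum activity change below -70%; inconclusive means maximum activity change from -70% to -50%; inactive means maximum activity change above -50%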;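 further: thallium influx rate constant from kinetic fluorescence after stimulation buffer; on the % scale 0 is the no-effect control and ±100 the full control effect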
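Measured as rate of thallium-driven FluxOr signal in transduced U2OS cells carrying the 3.1 channel, read kinetically for 2 min upon stimulation; values are rate constants scaled to DMSO control wells.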
TRPV1 agonist: human TRPV1 agonism | Q8NER1 | TRPV1-expressing cells, Fluo-8 calcium influx, agonist mode | activation, % at 8.33 µM | 0.19% of 320,000 active | AID 540275; in the data active means activation above about 80%; inconclusive means between about 30% and that limit; further: 0% is about no effect
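Fluo-8 calcium influx in TRPV1-expressing cells, kinetic read (ex 480/em 520 nm). Compound added and read 3 min for agonist activity, followed by capsaicin at EC20 final and 2 min further read for enhancement.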
KCNH2 WT inh: inhibitors of human wildtype KCNH2 potassium channel; 0.37% of 340,000 active; AID 720551; U2OS, BacMam KCNH2, thallium flux FluxOr; stronger effect = lower value; Q12809; activity change, % at 1.84 µM;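 active means maximum activity change below -70%; inconclusive means maximum activity change between -70% and -50%; inactive means maximum activity change above -50%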; further: on the % scale 0 is the no-effect control and ±100 the full control effect
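U2OS cells were transduced with wild-type KCNH2 virus (2.03 x 10^8 / mL) for 4 h at room temperature, then cultured overnight at 37 C. Thallium flux was read with FluxOr dye. Rate constants were normalized to DMSO controls.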
MBNL1-CUG inh: MBNL1-poly(CUG) RNA binding inhibition; TR-FRET MBNL1-His/biotin-(CUG)12 binding, 665/545 ratio; Q9NR56; Potency, µM (doses to about 57.5 µM), for the others: at the highest dose activity change, negative = inhibition, most hits filed as inhibitors; 0.036% of 280,000 active; active means well fitted inhibition curve with a large enough effect in the signal ratio, with a control signal flat, not every such curve was filed as active; inconclusive means small, poorly fitted or top-dose-only effect, or effect the other way, or a change in a side signal; inactive means no such curve, though single readings can be large or run the other way; the % refers to the signal ratio; further: potency means the concentration at half of the fitted maximal effect; on the % scale 0 is the no-effect control and ±100 the full control effect
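Compound titration spanned 92 nM–58 uM against the MBNL1-His/biotin-(CUG)12 complex. After 60 min at room temperature with 5 nM streptavidin-XL665 and 0.055 ng/ul terbium anti-His, ratiometric 665/545 nm emission (Ex 340 nm) normalized to controls.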
TRPV1 PAM: potentiators of human vanilloid receptor 1 (TRPV1) | TRPV1-expressing cells, Fluo-8 calcium influx, capsaicin EC20 potentiation | potentiation, % at 8.33 µM | 0.02% of 320,000 active | AID 540277; in the data active means potentiation above about 80%; inconclusive means between about 30% and that limit; further: 0% is about no effect
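Fluo-8 calcium influx in TRPV1-expressing cells, kinetic read (ex 480/em 520 nm). Compound added and read 3 min for agonist activity, followed by capsaicin at EC20 final and 2 min further read for enhancement.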
Numbers without * were called inactive; i = inactive; ? = inconclusive; . = no result given.

SMILES	KCNH2 3.1 inh	TRPV1 agonist	KCNH2 WT inh	MBNL1-CUG inh	TRPV1 PAM
CCOc1ccccc1N(CC(=O)Nc1cccnc1)S(C)(=O)=O	-86*	6	-2	-6%	-3
COc1ccc(NC(=O)COC(=O)CCc2ccccc2)c(OC)c1	1	2	-5	-3%	-4
CC(=O)c1ccc(NC(=O)CN2CCN(CC(=O)Nc3ccc(C(C)=O)cc3)CC2)cc1	-102*	-1	6	-1%	-15
COc1ccc(S(=O)(=O)N2CCCCC2)cc1NC(=O)c1cccc(S(=O)(=O)N2CC(C)OC(C)C2)c1 (configuration not stated)	2	.	1	.	.
COc1ccc(-n2c(COc3ccc(Cl)cc3)nnc2SCc2ccc(C#N)cc2)cc1	-79*	19	4	-10%	-5
COc1ccc(-c2cc(C(F)(F)F)nc(SCC(=O)NCc3cnn(C)c3C)n2)cc1OC	2	?	-174*	?	-14
Cc1ccc(OCCSc2nc(NC(C)C)nc(NC(C)C)n2)cc1	-76*	0	-1	-1%	-7
COc1ccc(N2CCN(c3ncnc4scc(-c5ccc(F)cc5)c34)CC2)cc1	9	-3	1	5%	-29
CCC(C)c1ccccc1N1CC(C(=O)Nc2cc(S(=O)(=O)N3CCOCC3)ccc2OC)CC1=O (configuration not stated)	-5	.	7	.	.
CC(=O)Nc1ccc(Nc2nc(C)c([N+](=O)[O-])c(Nc3ccc(NC(C)=O)cc3)n2)cc1	-1	0	3	?	-4
Cc1cc(C)c(S(C)(=O)=O)c(NN)n1	6	2	2	1%	14
O=C(NCCc1ccccc1)/C(=C\c1ccc([N+](=O)[O-])cc1)NC(=O)c1ccc(Br)cc1	-17	-2	-8	-8%	1
COc1cccc(OC)c1OCCN1CCN(C(c2ccccc2)c2ccccc2)CC1	-103*	4	?	-1%	10
CCc1nnc(NC(=O)CCC(=O)N2CCC(Cc3ccccc3)CC2)s1	2	10	-2	1%	11
O=C(NC(NC(=S)N1CCOCC1)C(Cl)(Cl)Cl)c1cccc2ccccc12 (configuration not stated)	-18	?	-22	.	4
COc1ccc(/C=C(\NC(=O)c2ccc([N+](=O)[O-])cc2)C(=O)NCCN2CCOCC2)cc1	-78*	3	-118*	?	-10
COc1ccc(NC(=O)c2ccc(-c3ccc(-c4noc(C)n4)cc3C)cc2)cc1N1CCN(C)CC1	-87*	0	8	.	7
COc1ccc(CNc2nc(-c3cccnc3)nn2S(C)(=O)=O)cc1	-76*	2	2	.	?
Cc1cc(Br)c2[nH]cc(CCNC(=O)c3ccco3)c2c1	1	13	-5	-7%	14
COc1cccc(-c2nnc(NC(C)=O)o2)c1	15	-2	1	-3%	27
COc1ccccc1C1(O)CCN(CC(=O)Nc2nc(-c3ccccc3)cs2)CC1	-86*	1	7	1%	7
CNC(=O)CS(=O)CC(=O)Nc1cc(OCCOC)c(Cl)cc1Cl (configuration not stated)	3	-1	-3	2%	10
COc1cc2c(cc1OC)CN(CC(=O)Nc1ccccc1C(=O)NC1CC1)CC2	-6	-2	19	.	0
CCn1nc(C)c(CN2CCC(C(=O)Nc3cccc(-c4cccc(Cl)c4)c3)CC2)c1C	-95*	2	-94*	-6%	7
COc1ccc(/C=C(/NC(=O)c2ccc([N+](=O)[O-])cc2)C(=O)NCCCN(C)C)cc1	?	3	-84*	?	3
CCC(=O)N(CCC(Cc1ccccc1)c1ccc2c(c1)OCO2)Cc1ccccc1F (configuration not stated)	-79*	?	2	6%	-10
C=CCn1cccc(C(=O)Nc2ccc(OC)cc2)c1=O	18	?	7	0%	-17
Cc1ncc([N+](=O)[O-])n1S(=O)(=O)c1cc(Br)ccc1Br	5	-4	10	-15%	-4
CCc1ccc2c(CN3CCN(Cc4ccccc4)CC3)cc(=O)oc2c1	-120*	1	-141*	-1%	2
